PubChem BioAssay AID1053144 (Broad Institute, 2014)
In all, about 3,400 compounds went through this assay and about 160 (4.7%) were called active.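 Rule for the calls: active = fitted curve reaches 30% activation at a concentration no higher than the top valid tested dose, luminescence rising; inconclusive = no clear call, values can overlap the other calls; inactive = signal moving opposite to the expected increase, plus the rest.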 These entries were drawn from the full list. Measured potencies and affinities stand elsewhere.

Test: Wnt/beta-catenin signaling activators, dose response, cell-based, iPS-derived NPC, luciferase, Wnt3a, cherry-pick (AID 1053144);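 note: Wnt3a stimulus is conditioned medium from Wnt3a-transfected mouse L cells at 5% in well; 0% = neutral control wells and 100% = CHIR-99021 positive control wells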
Conditions: NPC TCF/LEF luciferase reporter, Wnt3a EC25, 24 h; series mostly up to 26 µM; activation: at the top concentration

Structure (SMILES)	activation
COC(=O)c1ccc(NC(=O)c2cccc(OC)c2)cc1	11% (inactive)
COc1ccc(NC(=O)c2cccc(OS(=O)(=O)N(C)C)c2)cc1	9.03% (inactive)
O=C(/C=C\c1ccco1)Oc1cccc2cccnc12	-5.59% (inactive)
C(=N\Nc1nccc(-c2cccnc2)n1)/c1ccccc1	8.07% (inactive)
CC(C)(C)c1cc(C(=O)NNC(=O)c2ccc(C(F)(F)F)cc2)no1	1.66% (inactive)
COc1ccc(/C=C/C(=O)c2ccccn2)cc1	14.1% (inactive)
CN(C)c1ccc(/C=C/c2ccncc2)cc1	5.29% (inactive)
COc1c(OC(C)=O)ccc(/C=C/c2ccc3cccc(OC)c3n2)c1[N+](=O)[O-]	-1.16% (inactive)
CC(=O)Nc1ccc(-c2ccnc3c2CC(C)(C(=O)NC(C)C)O3)cc1 (stereo unspecified)	0.429% (inactive)
Cc1ccc(NC(=O)CSc2nccn2Cc2ccco2)c(C)c1	6.3% (inactive)
CCC(=O)NCCc1nc2cc(NC(=O)c3ccc(Cl)cc3)ccc2n1C	5.88% (inactive)
Cn1c(CCNC(=O)c2ccco2)nc2cc(NC(=O)c3ccccc3)ccc21	17.2% (inactive)
Clc1ccccc1Nc1nc(-c2cccnc2)cs1	9.94% (inactive)
Nc1ccccc1-n1cccc1	20% (inactive)
Cc1ccc(S(=O)(=O)N2CCCC(C(=O)Nc3ccc(NC(=O)c4ccccn4)cc3)C2)cc1 (stereo unspecified)	0.501% (inactive)
Oc1ccc(-c2csc(Nc3ncccn3)n2)c(O)c1	14.6% (inactive)
Clc1ccc(-c2nc3n(n2)Cc2ccccc2-3)cc1	1.17% (inactive)
COc1ccc(-c2nc3n(c2C)Cc2ccccc2-3)cc1	12.4% (inactive)
Cn1c(-c2ccc(F)c(F)c2)cc2onc(-c3ccccc3)c2c1=O	5.39% (inactive)
NC(=O)C1CCN(C(=O)c2cc3c(s2)CCCCC3)CC1	2.7% (inactive)
O=C(Nc1nc(-c2nc3ccccc3s2)cs1)C1CC1	17% (inactive)

Structure (SMILES)	activation
O=C(Nc1nc(-c2ccc3c(c2)OCCO3)cs1)C1CCCC1	16.9% (inactive)
CC(C)(C)c1ccc(NC(=O)c2ccccc2)c([N+](=O)[O-])c1	3.96% (inactive)
O=C(Nc1ccc2c(c1)OCO2)Nc1ccccn1	13.8% (inactive)
Cc1ccc(CNC(=O)c2ccc(Cn3cc(-c4ccc(C)cc4)nc3-c3ccncc3)cc2)cc1	8.59% (inactive)
Clc1ccc(-c2cc(-c3ccccc3)on2)cc1	10.5% (inactive)
Nc1nc(-c2cc(-c3ccccc3)no2)cs1	9.23% (inactive)
Cc1ccc(OCC(=O)Nc2ccccc2F)cc1	12.7% (inactive)
COc1cccc(OCC(=O)Nc2ccccc2C(N)=O)c1	8.69% (inactive)
Cc1cc(C)c(C#N)c(N2CCSCC2)n1	2.58% (inactive)
O=C(Nc1cccnc1)c1ccc(Oc2ccccc2)cc1	9.21% (inactive)
Cc1nc(NC(=O)c2ccc3c(c2)OCCO3)ccc1Br	7.19% (inactive)
NC(=O)c1ccccc1NC(=O)c1ccc2c(c1)OCO2	16.1% (inactive)
O=C(Nc1ccccc1F)c1ccc2c(c1)OCO2	12.6% (inactive)
O=C(Nc1ncccc1O)c1ccc2ccccc2c1	8.12% (inactive)
O=C(Nc1ccc(Cl)cc1Cl)c1ccc2c(c1)OCCO2	2.85% (inactive)
COCCn1c(C)cc(C(=O)CSc2nc3ccccc3c(=O)n2Cc2ccco2)c1C	18.6% (inactive)
Nc1cc([N+](=O)[O-])ccc1OCc1ccccc1	8.87% (inactive)
O=C(Nc1cc2c(cc1Br)OCCCO2)c1ccccc1	7.2% (inactive)
C/C(=C\c1ccccc1)C(=O)NCCc1ccccc1	15.1% (inactive)
CN(CCO)C(=O)c1ccc(-c2nn(C)c(=O)c3ccccc23)cc1	9.07% (inactive)
O=C(Nc1ccc2c(c1)CCC2)c1cccs1	4.74% (inactive)

Structure (SMILES)	activation
O=C(Nc1cccc(F)c1)Nc1ccc2c(c1)CCC2	6.92% (inactive)
O=C(CCNC(=O)c1ccc(Cl)cc1)NC1CCCCCC1	10.6% (inactive)
CCOc1cc(/C=N/NC(=O)CSc2nnc(C)s2)ccc1OCc1ccccc1Cl	-1.65% (inactive)
O=c1oc(CCO)cc2ccc(-c3ccc4[nH]ccc4c3)cc12	13.7% (inactive)
O=c1c2ccccc2oc2cc(-c3ccc4cc[nH]c4c3)ccc12	7.52% (inactive)
CC1CCc2c(sc(/N=C/c3ccco3)c2C(N)=O)C1 (stereo unspecified)	5.79% (inactive)
Fc1ccc2cc(-c3ccccc3F)ncc2c1	11.3% (inactive)
Cc1cc(NC(=O)c2ccc(OCC3CCCO3)cc2)ccc1Br (stereo unspecified)	11.3% (inactive)
O=c1c2ccccc2nc2c3ccccc3c(NCc3ccccn3)nn12	6.04% (inactive)
O=C(CSc1nc2ccccc2c(=O)n1NC(=O)c1ccccc1)c1ccc(Cl)cc1	6.68% (inactive)
Cn1cccc1C(=O)OCC(=O)Nc1ccc2c(c1)OCCO2	2.19% (inactive)
Cc1ccccc1Cn1nnc(C(=O)Nc2ccc3c(c2)OCCO3)c1N	18% (inactive)
Fc1ccccc1-c1nc2ccccc2[nH]1	7.36% (inactive)
CCOC(=O)c1sc(=NC(=O)c2ccccc2)n(C)c1C	12.3% (inactive)
CCOC(=O)c1sc(=NC(=O)c2ccc(C)cc2)n(C)c1C	5.95% (inactive)
NC(=O)c1cc(Cl)ccc1OCC(=O)Nc1ccc2c(c1)OCO2	15.9% (inactive)
O=C(O)c1ccc(N/N=C/c2cccc3cccnc23)cc1	7.3% (inactive)
Oc1ccccc1/C=N/Nc1cccc2cccnc12	11% (inactive)
Cc1ccc(C(=O)Nc2cccc(C(=O)N3CCOCC3)c2)cc1	13.5% (inactive)
Cn1cccc1C(=O)OCC(=O)N1CCc2ccccc21	13.9% (inactive)
O=C(N=Nc1c(O)[nH]c2ccc(Br)cc12)c1ccco1	8.44% (inactive)

Structure (SMILES)	activation
COC(=O)N=Nc1c(O)[nH]c2ccc(Br)cc12	13% (inactive)
O=C1CCN(Cc2ccccc2)C=C1c1ccc2ccccc2c1	9.52% (inactive)
CC(C)=CC(=O)Nc1ccc(Cl)cc1	11.1% (inactive)
O=C(NCCc1cccc(Cl)c1)c1ccc2c(c1)OCO2	1.66% (inactive)
COc1cccc(NC(=O)/C=C/c2ccco2)c1	15.9% (inactive)
Cc1ccc(-n2nc3ccc(NC(=O)/C=C/c4ccco4)cc3n2)cc1	7.6% (inactive)
O=C(/C=C/c1ccco1)Nc1cccnc1Cl	14.5% (inactive)
O=C(/C=C/c1ccco1)Nc1cccnc1	3.46% (inactive)
COc1cccc(-c2cc(C(=O)N3CCCCCC3)no2)c1	3.16% (inactive)
COc1ccc(-c2cc3nc4n(c(=O)c3s2)CCCCC4)cc1	3.29% (inactive)
O=C(COc1ccc(F)cc1Cl)NC1CCCCCC1	6.97% (inactive)
COc1ccc2c(c1)-c1nc(NC(=O)c3ccco3)sc1CC2	13% (inactive)
COc1ccccc1C(=O)O/N=C(\N)c1ccccn1	7.03% (inactive)
Cc1cccc(C(=O)O/N=C(\N)c2ccc(Cl)cc2)c1	17.3% (inactive)
N/C(=N\OC(=O)c1ccco1)c1ccccc1	10.3% (inactive)
COc1ccc(C(=O)O/N=C(\N)c2ccc(Br)cc2)cc1	14.7% (inactive)
COc1ccccc1C(=O)O/N=C(\N)c1ccccc1Cl	9.49% (inactive)
N/C(=N\OC(=O)c1ccco1)c1cccnc1	1.97% (inactive)
